Test results reported in ChEMBL document CHEMBL3988442, “University of Dundee, Small-Polar-MMV Screening Library” (2021).
Out of some 48,000 compounds screened, about 13,000 (27%) showed an effect of 50% or more. This is one part of the list.

System: Wolbachia pipientis
Assay: Anti-Wolbachia Cell-Based Screen
Type: functional
Design: scale not given: in the data most compounds retested in dose-response had high values
Conditions: 5 µM

SMILES	Percent Effect [%]
CC(C)c1noc(C[S+]([O-])CC(=O)Nc2ccc(F)c(F)c2)n1 (centres undefined)	-5.19
Cc1ccc(Sc2ccc(N3CCCC(C(=O)O)C3)nn2)cc1 (centres undefined)	-25.21
CC(C)c1ncc2c(n1)CN(Cc1nc(Cc3ccccc3)no1)CC2	-0.3417
Cc1noc(C)c1S(=O)(=O)N(C)Cc1nn(C)c(Cl)c1Cl	-15.6
Cc1nc(C2CCNCC2)cc(N(C)CCc2cn[nH]c2)n1	-7.954
O=C(CCCOc1ccccc1)N1CCCC1Cn1cccn1 (centres undefined)	116.1
Cc1csc(CN(C)C(=O)Nc2cc(F)cc(N3CCCC3)c2)n1	1.916
O=C(NCCNC(=O)c1ccc(Br)cc1)c1ccc(O)cc1	3.17
O=C1CSc2ccc(C(=O)N3CCCC(n4cccn4)C3)cc2N1 (centres undefined)	11.58
CN(CCc1ccccc1)Cc1cc(C(=O)N2CCCC2(C)C)no1	-2.856
CN(C)C(=O)CCc1cncc(C2CCCN2Cc2ccccn2)n1 (centres undefined)	97.92
O=C(O)C1(Cc2ccc(Cl)cc2)CCN(c2ncccc2F)CC1	4.468
CC(C)(C)OC(=O)NCC1CCN(C(=O)c2cc(Cl)c[nH]2)CC1	10.1
Cc1csc2c(N3CCC(NCCc4ccnn4C)CC3)ncnc12	1.51
CCN(CC1CCOC1)C(=O)c1ccc(COc2ccccc2C#N)o1 (centres undefined)	0.9785
Cc1ccc(NC2CCN(C(=O)CCCn3ccnc3C)CC2)nn1	100.9
CCOC(=O)N1[C@@H](c2ccco2)[C@@H](C(=O)NC)C[C@]12CCCCNC2=O	102
O=C(Cc1ccccn1)N1CCN(C(=O)CC2CCCCC2)CC1	116.9
CC(C)N(Cc1ccccn1)C(=O)CN(C)C(=O)c1cccs1	109.7
Cc1nccn1-c1ccc(CNC(=O)c2ccc[nH]2)cn1	15.47
CC(C)c1nc(CN(C)C(=O)c2ccccc2C2CCNC2)cs1 (centres undefined)	31.56
CCn1cc(NC(=O)NCCc2ccc3c(c2)OCO3)cn1	124.8
Nc1c(Cl)cnn1C1CCN(Cc2ccccc2)C1 (centres undefined)	-6.784
O=c1c2ccccc2nnn1CN(CC1CCOC1)C1CC1 (centres undefined)	-7.02
CCC1CN(C(=O)c2ccc(O)cn2)CCC(=O)N1Cc1ccccc1 (centres undefined)	-29.96
Cc1ncsc1CCCn1ccnc1-c1cc2n(n1)CCCNC2	-0.1089

SMILES	Percent Effect [%]
Cc1cc(NCC(=O)N(C)CC(F)(F)F)c(C(N)=O)cc1F	-3.816
CC(C)N(C)CCNC(=O)N(C)CC1CCOCC1	-11.44
O=C(c1ccc(-n2cccn2)nc1)N1CCCN(c2cccnn2)CC1	2.596
Cc1cc(N2CCC3(CCCN(CCO)C3=O)C2)nc(C)c1C#N (centres undefined)	111
CC(NC(=O)NCCCN(C)S(C)(=O)=O)c1ccncc1 (centres undefined)	10.56
Cn1cc(CN2CCCN(CCCc3ccccc3)CC2)cn1	4.066
NC(=O)Cn1cc(NC(=O)N2CCCC2)cn1	-13.27
CCCNC(=O)C(C)Nc1cccc(Oc2ccc(C#N)cn2)c1 (centres undefined)	-3.4
CN(Cc1cn2c(n1)CN(C(=O)C1CCCO1)CC2)Cc1ccco1 (centres undefined)	5.5
O=C(CN1CCc2ccccc2C1)NCc1ccco1	-0.1453
O=C(c1cnccn1)N1CCC2(CCN(Cc3ccsc3)C2)CC1	113.3
O=C(CC1CCN(c2cccnn2)CC1)Nc1nncs1	96.76
O=C(NCc1c(F)cccc1F)C1CN(C(=O)c2cnccn2)C1	-2.814
CCC(C(=O)NCc1cccnc1)N(c1cccc(C)c1)S(C)(=O)=O (centres undefined)	-6.23
O=C(NCCCN1CCN(c2ncccn2)CC1)NCC1CCCO1 (centres undefined)	8.99
Cc1ncncc1-c1ccnc(N(C)C)n1	99.71
Cc1cnn(CC2CCCN2CC(=O)N(C)Cc2ccco2)c1 (centres undefined)	-7.327
COCCCC1CCCCN1Cc1cc(F)ccc1-n1cccn1 (centres undefined)	-9.489
COc1ccc(-c2cc(N)ccn2)c(OC)c1OC	-25.01
COC(=O)CC(c1cnn(C)c1)c1oc(C)cc(=O)c1O (centres undefined)	15.74
Cc1cc(CN2CCN(C(=O)NC(C)Cn3ccnc3)CC2)no1 (centres undefined)	-2.401
Cc1nn(C)cc1NC(=O)CC1CCN(C(=O)Cc2ccccc2)CC1	152.2
CC(C)CN(CC(C)C)Cn1ncc2cn(-c3ccccc3)nc2c1=O	8.982
CC(CO)NC(=O)Nc1ccc(COC2CCCC2)cc1 (centres undefined)	8.692
CC(C)c1noc(CNc2ccc(OC(F)F)cc2OC(F)F)n1	-33.16
Cc1nc(C)n(Cc2cccc(NC3CCN(C)C3=O)c2)n1 (centres undefined)	-8.315

SMILES	Percent Effect [%]
Cc1ccc(NC(=O)N2CCC(NC(=O)c3ccc(C)o3)CC2)cc1	-6.266
Cc1cnc(-c2nc(C3CCN(Cc4ccccc4Cl)CC3)no2)cn1	142.3
COCCN1CCC(Cc2cncc(-c3ccc(C(=O)O)cc3)n2)CC1	112
COc1ccc(CCC(=O)NCCC2CCCO2)cc1Br (centres undefined)	4.709
O=S(=O)(NC1CCN(CC(F)(F)F)C1)c1cc(F)cc(F)c1 (centres undefined)	-11.02
CCN(CC)c1nc(C)cc(C(=O)Nc2cccc(C(N)=O)c2)n1	132.2
CCOc1ccc(Cl)c(C(=O)N(C)C)n1	-5.446
O=C(c1c[nH]c(=O)[nH]1)N1CCc2ccccc21	14.35
COCc1cc(O)nc(C2CCCN(Cc3ccc(F)cc3)C2)n1 (centres undefined)	105.5
CCCN1CCC2(CC1)CN(C(=O)c1cccnc1)c1ccc(F)cc12.O=C(O)C(F)(F)F.O=C(O)C(F)(F)F	115.7
O=C(C1CCCO1)N1CCC(Cn2cc(C3CCCC3)nn2)CC1 (centres undefined)	-6.289
Cc1nc(C(F)(F)F)nc(N2CCC3(CC2)CC(C(=O)O)N(C)C3)c1C (centres undefined)	-7.708
CC(C)CN1CCC(C(=O)NCCNC(=O)c2ccoc2)CC1	9.069
O=C(C1CCCC1)N1CCN(Cc2nc(-c3ccco3)no2)CC1	3.823
Cc1ccsc1-c1nccn1CCN(C)S(C)(=O)=O	-5.374
CC(NC(=O)CNCCn1cccn1)c1ccc2c(c1)CCCC2 (centres undefined)	2.456
COc1cccc2c1N(Cc1nc3c(cnn3C)c(=O)[nH]1)CCC2	-0.8657
CC(C)=CCN1C[C@H]2CC[C@@H]1CN(C(=O)c1ccc3[nH]cnc3c1)C2	1.607
O=C(c1ccnnc1)N1CC2(CCN(c3ncccn3)C2)C1	-3.842
Cc1cccc2nc(CSCC(=O)Nc3nnc(C(C)C)s3)cc(=O)n12	122.4
CN(C)C(=O)N1CCN(C(=O)c2cccc(Cl)c2)CC2(CNC(=O)C2)C1 (centres undefined)	-8.821
Fc1cccc(N2CCCC3(C2)CN(c2cnccn2)CCO3)c1 (centres undefined)	1.052
CCN(CC)CCn1ccnc1-c1cccc(O)c1	9.33
CCN(C)c1ncnc2c1CCN(C(=O)N1CCCC1)CC2.O=C(O)C(F)(F)F	-2.138
CN(Cc1cc(C(C)(C)C)n[nH]1)C(=O)c1cn2ccsc2n1	85.98
COCCN1CCC(N(Cc2noc(C3CC3)n2)C(C)=O)C1 (centres undefined)	0.8027

SMILES	Percent Effect [%]
CCc1csc(C2CCCN(C(=O)c3ccccn3)C2)n1 (centres undefined)	106.7
COC(=O)c1cc(NCc2cscn2)ccc1C	4.935
OC(CNCCn1cccn1)c1ccc2c(c1)OCCO2 (centres undefined)	4.861
COC[C@]12COC[C@H]1CN(C(=O)c1ccc(F)cc1C)C2	-9.416
CC(=O)Nc1sccc1C(=O)C(C)(C)C	20.74
O=C(CCc1ccc(C(F)(F)F)cc1)N1CCCS1(=O)=O	-13.79
CC(C)Cc1cc(NC(=O)c2ccccn2)n(C)n1	95.28
O=C(O)C(F)(F)F.O=C1CC[C@H]2[C@H](CCN2c2ccccn2)N1CC1CCOCC1	-16.88
CC(C)Oc1ccc(CNC(=O)C2CCC(=O)N2)cn1 (centres undefined)	3.42
O=C(CCNC(=O)C1=Cc2ccccc2OC1)NCc1ccncc1	-4.464
CN(C)C(=O)CCN1CC(c2ccccc2)(c2ccccc2)CCC1=O	-7.363
CCc1ncc2c(n1)CN(c1nccc(C3CCCC3)n1)C2	14.73
N#Cc1nccnc1NC1CCN(c2ccccc2OC(F)F)C1 (centres undefined)	9.423
CC(NC(=O)NCc1cscn1)c1ccc(N2CCOCC2)cc1 (centres undefined)	-18.24
CCc1nnc(CN(C)c2nc(C(C)C)nc3c2cnn3C)o1	-14.59
Cc1noc(C)c1CNCC1COCc2c(-c3ccsc3)nnn2C1.O=C(O)C(F)(F)F (centres undefined)	0.4259
COCCN1CCC2(CC1)CN(C(C)=O)c1ccc(C)cc12.O=C(O)C(F)(F)F	24.24
O=C(c1ccc[nH]1)N1C[C@H](OCc2ccccn2)[C@H]2COC[C@H]21	111.2
O=C1CCC(C(=O)NCCOc2cccc(Cl)c2Cl)CN1 (centres undefined)	-0.2416
COCC1CC2(CCN(C(=O)c3ccccc3C)CC2)CN1C(C)C.O=C(O)C(F)(F)F (centres undefined)	101.7
O=C(NCc1ccccc1CN1CCOCC1)c1ccc(Br)cc1F	-0.3449
Cc1cc(C(=O)NC2(c3ccc(Br)cc3)CC2)n(C)n1	77.44
CN(C)C(=O)C1CCN(Cn2nc(-c3ccc(F)cc3)oc2=O)CC1	103.8
Cc1nc(C)c(C)c(NCc2cnn3cccnc23)n1	-1.599
CCn1cc(NC(=O)NC2CCCc3c2cnn3CCO)cn1 (centres undefined)	0.905
CC(C)C(NC(=O)c1ccc(Cl)cc1Cl)C(=O)Nc1ccn(C)n1 (centres undefined)	-7.418
